Assay results as given in PubChem BioAssay (NCI).
This is part of a sample that, as a whole, favours compounds with a hit. Of some 83,000 tested, about 20% had one in any assay.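 Compound tested at a single concentration for 48 hours in 96-well plates; a percent growth value below 10 was scored as active.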 A number with no mark means an inactive call. The source made the active and inactive calls.

tested on: SR leukemia; test: NCI-60 one-dose screen, 48 h (100 = growth as untreated, 0 = no growth, -100 = all killed); settings: 10 µM unless noted

Compound | growth
COc1ccc2c(c1)C1(C(=O)N2)C(C#N)=C(c2ccccc2)Nc2c1c(-c1ccccc1)nn2-c1ccccc1 (centres undefined) | 21.5%
CCN1CCC[C@H]1c1cc(O)c2c(c1OC)C[C@H]1C[C@H]3[C@H](N)C(=O)C(C(N)=O)=C(O)[C@@]3(O)C(=O)C1=C2O | -18.8% (active)
O=C(/C(=C/c1ccc([N+](=O)[O-])cc1)SCc1ccccc1)c1ccc(Cl)cc1 | -1.55% (active)

tested on: RPMI-8226 leukemia; test: as above; settings: 10 µM unless noted

Compound | growth
CCOC(=O)c1cnn(-c2nc(-c3ccc(F)cc3)c(C#N)c(N3CCOCC3)n2)c1N | 103%
Cc1c(O)c(=O)ccn1-c1nc2ccccc2s1 | 96.8%
Nc1ccc(C2=NN(C(=O)c3cc(-c4ccc(Cl)cc4)nc4ccccc34)C(c3ccc(Cl)cc3)C2)cc1 (centres undefined) | 10.4%
COc1ccc2nc(-c3ccc(OC)c(OC)c3)cc(-c3nnc(SCC(=O)Nc4ccc(C(C)=O)cc4)o3)c2c1 | 90.8%
CNCc1cccc2c1OCCOCCOCCN(CCN1CCOCC1)S(=O)(=O)c1ccc(cc1)-c1cnc(N)c(n1)C(=O)N2 | 54.8%
COc1cc(C2=NN(C(C)=O)C(c3cccc(Nc4ccnc5cc(C(F)(F)F)ccc45)c3)C2)cc(OC)c1OC (centres undefined) | 20.8%
CC(C)CSc1nc(Nc2ccccc2)c(C#N)c(-c2ccc(F)cc2)n1 | 21.6%
CNc1cccc2c1C(=O)c1cccc(N)c1C2=O | 38.9%
NC(=O)c1ccc(C2C3=C(CCCC3=O)OC3=C2C(=O)c2ccccc2C3=O)cc1 (centres undefined) | 18.6%
C=CCn1c(SCC(=O)Nc2ccc(C(=O)/C=C/c3ccc(Cl)cc3)cc2)nnc1-c1cc(OC)c(OC)c(OC)c1 | 28.7%
C=C1C(=O)O[C@H]2[C@H]1CC/C(C=Nc1c(N)cc(F)cc1Br)=C\CC[C@@]1(C)O[C@@H]21 | 12.8%
COc1cc(-c2csc(NC(=O)Nc3ccc(Cl)cc3)n2)cc(OC)c1OC | 8.27% (active)
COc1ccc(C(=O)c2cc(OC)c(C)c(OC)c2)cc1OC(=O)CCl | 28.3%
Nc1c(C(=O)Nc2cccc3ccccc23)sc2nc3c(cc12)COCC3 | 59.6%
CN(C)C(CNc1oc(-c2cccc3ccccc23)nc1C#N)c1ccco1 (centres undefined) | 87.8%
Cc1cnc(-c2ccc(-c3ccc(NC(=O)Nc4c(F)cc(F)cc4F)cc3F)c3c2C(=O)NC3)[nH]1 | 22.2%

Compound | growth
COc1ccc(-c2cc(C(=O)N3N=C(c4ccc(N)cc4)CC3c3ccc(OC)cc3)c3cc(OC)ccc3n2)cc1 (centres undefined) | 16.9%
COc1cc([C@H](C)c2ccc3ccccc3c2)cc(OC)c1OC | 15.9%
O=c1nc(-c2ccccc2)c2cc(-c3ccc(N4CCCC4)nc3)ccc2[nH]1 | 71.6%
Cc1cccc2nc3c(n12)C(=O)C(=O)c1ccccc1-3 | 44.9%
CC(=O)Nc1c(C(=O)Nc2ccccc2)sc2nc3c(cc12)C(OC(C)=O)CCC3 (centres undefined) | 107%
CCN1CCN(c2ccc(NC(=O)Nc3nc4ccc(-c5ccccc5OC)cc4s3)cc2)CC1 | -33% (active)
Cc1cc(Cl)cc(CN(Cc2ccccc2)Cc2c(O)ccc3ccccc23)c1O | 87.4%
COC1=CC=CC2(OC)C3(O)CCCc4cccc(c43)N3C(=O)COC132 (centres undefined) | 92.4%
C=C1C(=O)O[C@H]2[C@H]1CC/C(COC(=O)N1CCC[C@H]1C(=O)Nc1ccc(OC)c(C(N)=O)c1O)=C\CC[C@@]1(C)O[C@@H]21 | 1.38% (active)
Cc1cc(C)nc(NS(=O)(=O)c2ccc(Nc3ccc4c5c(n(CCCN(C)C)c(=O)c4c3)-c3ccccc3C5=O)cc2)n1 | 85.4%
COc1cc(NC(=O)c2cc(O)c(C/C=C(\C)CCC=C(C)C)c(O)c2)cc2c1O[C@]1(C)CC[C@@H](O)C(C)(C)[C@H]1C2 | -30% (active)
CCCCCCN1C(=O)CN=C1Nc1ccc2cc3ccc(NC4=NCC(=O)N4CCCCCC)cc3nc2c1 | -22.6% (active)
Nc1ccc(C2=NN(C(=O)c3cc(-c4ccc(Cl)cc4)nc4ccccc34)C(c3ccccc3)C2)cc1 (centres undefined) | 8.12% (active)
CN(CCC#N)C(=O)Nc1ccccc1 | 107%
C=C(C)[C@@H]1CC[C@]2(C(=O)OCCCC[P+](c3ccccc3)(c3ccccc3)c3ccccc3)CC[C@]3(C)[C@H](CC[C@@H]4[C@@]5(C)CC[C@H](OC(=O)C(Cl)Cl)C(C)(C)[C@@H]5CC[C@]43C)[C@@H]12 | -40% (active)
